# Screening results as filed in PubChem BioAssay.
# ST2 IL33 inh = inhibitors of human ST2 (IL1RL1) binding to IL-33, primary screen, biochemical, AlphaLISA. inhibition, % for hits at 17 µM. 78,000 compounds, 2.3% hits. AID 1259354, 2018. AlphaLISA ST2-Fc/biotin-IL-33 interaction, 1 h. Interleukin-1 receptor-like 1 (Homo sapiens), Q01638; in the data active means inhibition above about 30%
# Target sequence (Q01638 whole entry, looked up): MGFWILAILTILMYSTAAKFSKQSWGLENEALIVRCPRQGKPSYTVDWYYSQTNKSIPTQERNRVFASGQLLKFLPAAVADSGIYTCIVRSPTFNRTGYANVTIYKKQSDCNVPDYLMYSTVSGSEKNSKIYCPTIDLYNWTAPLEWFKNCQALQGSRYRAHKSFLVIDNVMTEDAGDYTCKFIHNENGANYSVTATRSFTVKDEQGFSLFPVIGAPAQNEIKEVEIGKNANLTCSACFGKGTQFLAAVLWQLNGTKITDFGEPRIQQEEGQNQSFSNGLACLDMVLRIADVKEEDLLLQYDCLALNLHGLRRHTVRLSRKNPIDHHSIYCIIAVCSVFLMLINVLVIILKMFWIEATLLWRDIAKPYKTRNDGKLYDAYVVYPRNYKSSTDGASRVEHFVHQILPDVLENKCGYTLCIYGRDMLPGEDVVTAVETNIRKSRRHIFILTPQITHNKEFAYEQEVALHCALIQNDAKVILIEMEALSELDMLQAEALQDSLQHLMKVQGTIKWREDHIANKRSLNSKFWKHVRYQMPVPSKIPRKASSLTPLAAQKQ
# * hit, by the source's call; i = inactive; ! = not confirmed by another sample. This excerpt belongs to a sample that is enriched for hits.
SMILES,ST2 IL33 inh
Cc1sc(N=Cc2ccc(Br)cc2)c(C#N)c1C,55%*
COc1ccccc1N1CCN(S(=O)(=O)c2cccc3nonc23)CC1,i
Cc1ccc(N2C(=O)CC(N3CCN(c4cc(C)ccc4C)CC3)C2=O)cc1 (stereo not drawn),i
COc1cc(OC)cc(C(=O)Nc2ccc(S(=O)(=O)Nc3cc(OC)ncn3)cc2)c1,i
Cc1nc(S(=O)(=O)c2ccccc2)c(N2CCCCC2)o1,i
COCCNC(=O)[C@@H](C)[C@@H]1CC[C@@]2(C)CC[C@H](NC(=O)C3CC3)[C@@H](C)[C@@H]2[C@H]1O,i
CC(=O)c1ccc(NC(=O)Cc2ccccc2)cc1,i
Cc1cc(NC(=O)Cn2c(=O)n(Cc3ccccc3)c(=O)c3c(C)c(C)sc32)n[nH]1,i
O=S(=O)(c1cccc2nsnc12)N1CCC(n2c(Cc3ccccc3)nc3cccnc32)CC1,97%*
Cc1noc(C)c1-c1nc(CC(C)C)nn1-c1ccc2c(c1)OCO2,i
Cc1ccc([C@@H]2Nc3ccc(C(=O)O)cc3[C@@H]3C=CC[C@@H]32)cc1,34%*
Cc1nnc(SCCNC(=O)Cc2cnc3c(C)cccn23)s1,i
CC(=O)Nc1ccc(S(=O)(=O)Nc2nc3ccccc3nc2Nc2cccc(O)c2)cc1,i
CCCCCn1c(N)c(C#N)c2nc3ccccc3nc21,i
O=C(CCc1nnc(CCc2c[nH]c3ccccc23)o1)N1CCC(c2ccccc2Cl)C1 (stereo not drawn),i
CCC/C=C/c1cncc(C(=O)N2CCCCC2)n1,i
O=C(/C=C(/c1ccccc1)N1CCCCC1)c1ccc([N+](=O)[O-])cc1,38%*
O=C(CCC1CCN(S(=O)(=O)c2ccc(Cl)s2)CC1)Nc1ccccc1,i
C[C@@]12CC[C@@H](C[C@@H]1N)C2,41%*
CC(C)C(NS(=O)(=O)c1cccs1)C(=O)N1CCN(c2ccc(F)cc2)CC1 (stereo not drawn),i
CC1(C)CC(=O)C2=C(C1)N(c1ccccc1)C(=O)CC2c1ccc2c(c1)OCO2 (stereo not drawn),i
O=C(c1ccc2nc3cc(Cl)ccc3c(=O)n2c1)N1CCCCC1,i
COc1ccc(Nc2cc(C)nc3c(C)c(C)ccc23)cc1OC,i
CCCCc1ncc(CN2CCC3(CC2)C(=O)NCCN3C)[nH]1,i
COc1ccc(N2CCN(CCCNC(=O)c3cccn3-c3nnc(N4CCCCC4)s3)CC2)cc1,31%*
SMILES,ST2 IL33 inh
CCOc1ccc(OCC)c(NC(C)=O)c1,i
O=C1C2CCCN2C(c2ccccc2F)N1c1ccc(Cl)c(Cl)c1 (stereo not drawn),i
Cc1cc2c3c(C)n(C)c(C)c3c(C)nn2c1,54%*
O=C(CCCn1c(=O)[nH]c2ccc(Br)cc2c1=O)NCCC1=CCCCC1,i
CN1CCc2[nH]c3ccc(C(=O)O)cc3c2C1,i
Cc1ccc(-n2c(SCC(=O)N3CCCC3)nc3c(c2=O)SCC3)cc1,i
OCC1(Cc2ccccc2Cl)CCN(Cc2cccc(F)c2F)CC1,i
O=C1NN(c2ccc(F)cc2)C(=O)/C1=C\c1cccn1-c1ccc([N+](=O)[O-])cc1,31%*
O=c1cc(-c2ccccc2)c2ccc(O)c(O)c2o1,i
COc1ccccc1N=C1C(=O)Nc2ccccc21,i
O=C(O)c1cccnc1SC1CC(=O)N(c2ccc(N3CCOCC3)cc2)C1=O (stereo not drawn),i
CC(=O)c1[nH]c(C)c(C(=O)N2CC[C@@H](c3sccc3C)[C@H](O)C2)c1C,i
O=C(CSc1c[nH]c2ccccc12)Nc1ccccc1,i
CNCC(=O)N1CCCC(c2nc3c(C)cccc3[nH]2)C1 (stereo not drawn),i
O=C1CCC2(CCN1)CCN(S(=O)(=O)c1ccc3ccccc3c1)CC2,i
CC(C)(C)c1ccc(OCC(O)CN2CCCC2)cc1 (stereo not drawn),i
O=S(=O)(Nc1ccccn1)c1ccc(Br)cc1,i
CCc1ncc(C(=O)N(Cc2ccsc2)C2CCCC2)cn1,i
CN(C)c1ccc(NC(=O)Nc2ccc3nc(-c4ccccn4)c(-c4ccccn4)nc3c2)cc1,i
CC(C)c1ccc2cc(C(=O)N(C)[C@@H]3CS(=O)(=O)C[C@H]3O)[nH]c2c1,i
COc1ccc(/C=c2\sc3n(c2=O)CN(c2cccc(F)c2)CN=3)cc1,35%*
Cc1ccc(Oc2ccc(C(F)(F)F)cc2NC(=O)c2cccnc2)cc1,i
Cc1cc2n(n1)C(c1ccc(Cl)cc1)CC(c1ccccc1)=N2 (stereo not drawn),30%*!
Cc1nn(CCCC(=O)Nc2sc3c(c2C(N)=O)CCCC3)c(C)c1[N+](=O)[O-],i
COc1cccc2ccc(/C=C/c3ccc4c(c3)OCO4)nc12,i
SMILES,ST2 IL33 inh
O=C(Nc1cc(Cl)cc(Cl)c1)c1cnc2n(c1=O)CCS2,i
COc1ccc(C2=NN(C(=O)CCCC(=O)O)C(c3ccccc3F)C2)cc1OC (stereo not drawn),i
Cc1cccc(Nc2nnc(C(C)(C)C)c(=O)[nH]2)c1C,i
Cc1ccc(-c2[nH]c3ccccc3c2C(C[N+](=O)[O-])c2ccco2)cc1 (stereo not drawn),i
Cc1ccc(NC(=O)CCc2nc(-c3ccccc3F)no2)nc1,i
O=C(NCc1ccccc1)c1ccc2nc3sc4c(c3c(=O)n2c1)CCCC4,i
Cc1ccc(Cn2nc(C)c(NC(=O)c3cc(-c4cccs4)on3)c2C)cc1,i
NC(=O)Cc1c[nH]c2cccc(O)c12,101%*
COc1ccc(/C=C2\C=C(c3ccc(Br)cc3)OC2=O)cc1[N+](=O)[O-],i
COc1cc(/C=C2\C(=O)N(c3ccc(Cl)c(C(=O)O)c3)N=C2C)cc([N+](=O)[O-])c1O,80%*
O=[N+]([O-])c1ccc(N=Cc2cc(Br)cc(I)c2O)cc1,i
CC(C)(C)c1ccc(C(=O)Nc2cccc(N3CCCS3(=O)=O)c2)cc1,i
COCCCNc1nc2c(c(=O)n(C)c(=O)n2C)n1Cc1ccccc1F,i
CCN(CC)C(=O)CC[C@@H]1CNC(=O)[C@@H]2C[C@H](NC(=S)Nc3ccccc3)CN12,36%*
Cc1nnc(SCC(=O)NC(C)Cc2cnccn2)s1 (stereo not drawn),i
CC(C)C1Oc2ccc(Cl)cc2C2CC(c3cccs3)=NN21 (stereo not drawn),34%*
COc1cccnc1C(=O)NCCNc1ncccc1C,i
COC(=O)CNC(=O)C1c2ccccc2Oc2ccccc21,i
COc1ccc(Nc2nc3c(C)cccn3c(=O)c2C=NCc2ccccc2)cc1,40%*
Cc1ccc(NC(=O)c2ccccc2Cl)c(Br)c1,i
O=C(Nc1nc(-c2ccccn2)cs1)c1ccc(C(=O)c2ccccc2)cc1,i
Cc1ccccc1NC(=O)c1ccco1,i
CC(C)C12C[C@@H]3C[C@@H](CC(C(=O)NN)(C3)C1)C2,i
CC(C)n1cc(C(=O)N2C[C@H]3OC(=O)N(CCN4CCCCC4)[C@H]3C2)cn1,i
CCCOc1ccc(C(=O)Nc2cc(Cl)ccc2Cl)cc1,i
SMILES,ST2 IL33 inh
O=C(Cc1ccccc1)Nc1cccc(C(=O)O)c1,i
COCCNC(=O)[C@@H](C)[C@@H]1CC[C@@]2(C)CC[C@H](NC(=O)c3ccccc3)[C@@H](C)[C@@H]2[C@H]1O,i
CC(C)C[C@H]1CN(C(=O)c2ccc(-c3nnn(C)n3)cc2)CC[C@@]1(C)O,i
Cc1ccc2c(c1)c1nc3ccccc3nc1n2CCN1CCOCC1,i
COc1cc(OC)c(C=Nc2ccc(O)cc2)cc1Br,51%*
Cc1ccc(NC(=O)c2cnc3n(c2=O)CCS3)cc1Cl,i
